Compounds with a hit are over-represented: about 11% of the library has one in this group of screens.
ALDH1A1 block = qHTS Assay for Inhibitors of Aldehyde Dehydrogenase 1 (ALDH1A1) | Aldehyde dehydrogenase 1A1 (Homo sapiens), P00352 | 220,000 tested, 7.3% active | Purified ALDH1A1, NADH fluorescence, propionaldehyde substrate | Potency, µM (titrated, usually from 75.3 µM), inactives show top-dose activity, negative = inhibition, actives largely listed as inhibitors; active = well fitted inhibition curve with a large enough effect, not every such curve was filed as active; inconclusive = small, poorly fitted or top-dose-only effect, or another doubt; inactive = no such curve, though single readings can be large or run the other way;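 note: potency is the fitted concentration of half-maximal effect; plate controls were no enzyme wells and a reference inhibitor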
Target sequence (P00352 whole entry, looked up): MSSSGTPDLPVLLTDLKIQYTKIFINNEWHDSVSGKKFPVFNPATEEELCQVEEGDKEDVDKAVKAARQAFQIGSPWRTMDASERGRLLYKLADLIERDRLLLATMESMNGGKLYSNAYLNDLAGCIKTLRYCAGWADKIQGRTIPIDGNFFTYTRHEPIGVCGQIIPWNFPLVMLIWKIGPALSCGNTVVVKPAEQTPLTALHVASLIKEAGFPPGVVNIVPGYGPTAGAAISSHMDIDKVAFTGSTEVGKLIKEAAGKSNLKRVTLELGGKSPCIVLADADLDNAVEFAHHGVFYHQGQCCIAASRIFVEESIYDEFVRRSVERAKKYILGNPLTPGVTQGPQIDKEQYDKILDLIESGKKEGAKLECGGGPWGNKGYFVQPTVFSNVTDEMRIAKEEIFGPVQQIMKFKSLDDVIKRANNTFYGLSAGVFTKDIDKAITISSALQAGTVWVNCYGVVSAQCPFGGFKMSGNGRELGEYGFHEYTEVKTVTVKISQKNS
PNC inhibitor = High Content Assay for Compounds that inhibit the Assembly of the Perinucleolar Compartment | PC3M PTB-GFP, PNC prevalence imaging, 16 h; active compounds read low | AID 2417, 2010 | 140,000 tested, 3.1% active | activity change (PNC), negative = inhibition, % at 10 µM;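 active = readout at or below -70, meaning at least 70% loss of cells showing the perinucleolar compartment, a nuclear body marking cancer cells; inconclusive = readout between -30 and a set limit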;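 note: plate controls were DMSO wells for no effect and camptothecin positive control wells for full effect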
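Compounds are pinned in duplicate onto adhered PC3M cells stably expressing GFP-tagged PTB and incubated 16 h at 37 C. Cells are then fixed, nuclei stained with Hoechst, and PNC-positive cells counted.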
CBFb-RUNX1 inh = qHTS Assay for Compounds Blocking the Interaction Between CBF-beta and RUNX1 for the Treatment of Acute Myeloid Leukemia; AlphaScreen CBFb-His/RUNX1-biotin binding, biochemical; Potency, µM (series often up to 59.8 µM), inactives show at the highest dose activity, negative = inhibition, most hits filed as inhibitors; 230,000 tested, under 10 active; note: % of control where 0% means no effect
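Interaction loss through any mechanism counts as activity. Pre-formed complex of His-CBF-beta and biotin-RUNX1 (30 nM apiece) is incubated with compound 15 min, then with 50 ng nickel and 50 ng streptavidin beads for 90 min before AlphaScreen detection.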
HPGD inh = qHTS Assay for Inhibitors of HPGD (15-Hydroxyprostaglandin Dehydrogenase); 150,000 tested, 4.3% active; AID 894, 2007; purified HPGD, NADH fluorescence kinetic, PGE2 substrate; Potency, µM, without a hit: at the top dose activity change, negative = inhibition, hits mostly inhibitors; 15-hydroxyprostaglandin dehydrogenase [NAD(+)] (Homo sapiens), P15428; active = well fitted inhibition curve with a large enough effect, not every such curve was filed as active; inconclusive = small, poorly fitted or top-dose-only effect, or another doubt; inactive = no such curve, though single readings can be large or run the other way; note: potency is the fitted concentration of half-maximal effect; % is set by controls: 0 for no effect and ±100 for the full control effect
Target sequence (P15428 whole entry, looked up): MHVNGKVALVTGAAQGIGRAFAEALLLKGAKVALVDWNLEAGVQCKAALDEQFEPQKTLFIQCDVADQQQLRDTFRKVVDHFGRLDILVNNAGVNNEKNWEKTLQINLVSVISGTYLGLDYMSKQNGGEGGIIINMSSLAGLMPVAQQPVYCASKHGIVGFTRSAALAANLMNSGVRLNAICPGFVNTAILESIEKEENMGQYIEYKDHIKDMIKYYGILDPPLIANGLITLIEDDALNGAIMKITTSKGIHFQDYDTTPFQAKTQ
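20 nM HPGD preincubated 15 min at room temperature with compound in 50 mM Tris-HCl pH 8, 0.01% Tween 20. Started with 1 mM NAD+ and 30 uM prostaglandin E2; NADH fluorescence (360/450 nm) read 5 times over 30-s intervals, last minus first.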
HttQ103 aggreg = qHTS Multiplex Assay to Identify Dual Action Probes in a Cell Model of Huntington: Aggregate Formation (GFP). PC12 HttQ103-GFP aggregates, Acumen cytometry, 40 h. Potency, µM (series often up to 46.1 µM), inactives show at the top dose activity change, negative = inhibition, hits mostly inhibitors. 220,000 tested, 1.1% active. AID 1688, 2009; note: potency is the fitted concentration of half-maximal effect; % is set by controls: 0 for no effect and ±100 for the full control effect; nearly all actives have a fitted effect of over 60% in size
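Using laser scanning cytometry, GFP-positive aggregates were counted after lysis of PC12 cells induced with 100 nM tebufenozide to express HTT exon 1 Q103–GFP. Compounds were tested in titration.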
HTT cytoprotect = qHTS Multiplex Assay to Identify Dual Action Probes in a Cell Model of Huntington: Cytoprotection (ATP) | PC12 HTT-Q103 induced, cytoprotection, ATP luminescence, 40 h | Potency, µM (series often up to 56.4 µM), inactives show cytoprotection (ATP increase), actives largely listed as activators | 230,000 tested, 0.14% active; note: potency is the fitted concentration of half-maximal effect; % of control where 0% means no effect; nearly all actives have a fitted effect of over 45% in size
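PC12 cells stably carrying ecdysone-inducible Htt exon 1 (Q103)–GFP were induced with 100 nM tebufenozide (final) alongside library compounds in a dose series. Cytoprotection was scored as retained ATP by ATPlite luminescence.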
Starred values were filed as active, the others as inactive; [ ] = another dose, or the depositor's remark. Unless noted, calls come from the whole dose curve; as a rule, active = well fitted curve in the direction sought with a large enough effect; inconclusive = small, poorly fitted or top-dose-only effect, or another doubt; inactive = no such curve, though single readings can be large; an effect the other way counts as inactive or inconclusive.

`COC(=O)[C@H](COC(C)(C)C)NC(=O)O[C@@H]1C(=O)c2cc(Br)ccc2O[C@H]1c1cccc(OC)c1` gave ALDH1A1 block 10.9%, CBFb-RUNX1 inh -8.2%, HPGD inh -8.8% and HTT cytoprotect 29.4%.
Screening CCOC(=O)c1c(NC(=O)c2ccoc2C)sc(C(=O)N(C)C)c1C returned ALDH1A1 block 20µM*, PNC inhibitor -12.7, CBFb-RUNX1 inh -4.6%, HPGD inh inconclusive, HttQ103 aggreg 6.3% and HTT cytoprotect -4.6%.
C=CCOc1cccc(C2C(C(=O)c3ccco3)=C(O)C(=O)N2CCN(CC)CC)c1 (centres undefined) was read as ALDH1A1 block -6.5%, PNC inhibitor -133.8*, CBFb-RUNX1 inh -1.5%, HPGD inh -9.5%, HttQ103 aggreg -2.9% and HTT cytoprotect 19.2%[0.074 µM].
`Cc1cc(=O)oc2cc(OCC(=O)OCc3nnc(-c4ccccc4)o3)ccc12` gave ALDH1A1 block inconclusive, PNC inhibitor -85.6*, CBFb-RUNX1 inh 4.6%, HPGD inh inconclusive, HttQ103 aggreg 21.7% and HTT cytoprotect 0.2%[10 µM].
For COC(=O)CCC(NC(=O)c1cc(-c2ccc3c(c2)OCCO3)oc1C)C(=O)OC (centres undefined) the results were ALDH1A1 block 20µM*, PNC inhibitor -9.7, CBFb-RUNX1 inh 4.1%, HPGD inh -19.7%, HttQ103 aggreg 7.0% and HTT cytoprotect 0.5%.
`CC1(C)CC(NC(=O)C23CCC(C)(C(=O)C2=O)C3(C)C)CC(C)(C)N1` (centres undefined) gave ALDH1A1 block 9.7%, CBFb-RUNX1 inh 1.8%, HttQ103 aggreg -10.3% and HTT cytoprotect -33.8%.
Screening O=S(=O)(Nc1cccc2ncccc12)c1cccs1 returned ALDH1A1 block -6.8%, PNC inhibitor inconclusive, CBFb-RUNX1 inh -2.1%, HPGD inh -18.1%, HttQ103 aggreg 12.6µM* and HTT cytoprotect 20.0%[10 µM].
For Cc1cccc(CNc2ncncc2-c2cccc(NS(C)(=O)=O)c2)c1 the results were ALDH1A1 block inconclusive, HPGD inh 15.8µM* and HTT cytoprotect -11.1%.
`CN(C)c1ncc2ncc(=O)n(C)c2n1` gave ALDH1A1 block inconclusive, HPGD inh inconclusive and HTT cytoprotect -225.1%.
`CCN(c1ccccc1)c1nc(=O)c2cccnc2s1` gave ALDH1A1 block 20µM*, CBFb-RUNX1 inh 1.6%, HttQ103 aggreg 5.1%[9.22 µM] and HTT cytoprotect 0.8%[10 µM].
`COc1ccc(CN(C(=O)c2cccc(OC)c2)C2CCS(=O)(=O)C2)cc1` (centres undefined) gave CBFb-RUNX1 inh 2.8%, HttQ103 aggreg -13.4%[9.22 µM] and HTT cytoprotect 14.2%[10 µM].
For C[C@]12CC[C@@H]3c4ccc(O)cc4CC[C@H]3[C@@H]1CC[C@H]2O the results were ALDH1A1 block -1.6%, CBFb-RUNX1 inh -7.1%, HPGD inh -0.9% and HTT cytoprotect inconclusive.
O=C(O)c1ccc2c(c1)C(=O)N([C@@H](Cc1ccc(O)cc1)C(=O)O)C2=O was read as CBFb-RUNX1 inh 2.3%.
C[C@H]1CCCC2(CC[N+](C)(CCC[N+](C)(C)C)CC2)C1 (some centres undefined) was read as ALDH1A1 block 3.8%[13.5 µM], HPGD inh -6.1% and HTT cytoprotect -9.1%[10 µM].
CC(=O)N1CCC(=NNC(=O)CSc2cc(C)c(Br)cc2C)CC1 was read as ALDH1A1 block inconclusive, PNC inhibitor inconclusive, CBFb-RUNX1 inh -5.2%, HPGD inh 25.1µM*, HttQ103 aggreg -25.0% and HTT cytoprotect 6.6%[10 µM].
`COC(=O)C1CC(=O)N(Cc2ccccc2)C1` (centres undefined) gave ALDH1A1 block -2.4%, CBFb-RUNX1 inh -3.1%, HttQ103 aggreg -8.5% and HTT cytoprotect 5.4%[10 µM].
`C=CCc1cccc(/C=N/NC(=O)CCCNc2ccc(C)cc2)c1O` gave ALDH1A1 block -6.2%, PNC inhibitor inconclusive, CBFb-RUNX1 inh -17.4%, HPGD inh -12.3%, HttQ103 aggreg inconclusive and HTT cytoprotect 26.6%[10 µM].
`CCN1CCN(S(=O)(=O)c2ccc3ccccc3c2)CC1` gave ALDH1A1 block -12.7%, PNC inhibitor 35.7, CBFb-RUNX1 inh 2.3%, HPGD inh -3.7%, HttQ103 aggreg -2.0% and HTT cytoprotect 12.3%.
Screening c1ccc2[nH]c(CN3CCOCC3)nc2c1 returned ALDH1A1 block -3.1%, PNC inhibitor 9.6, CBFb-RUNX1 inh 1.5%, HPGD inh inconclusive, HttQ103 aggreg 4.3% and HTT cytoprotect -6.8%.
`COc1ccc(N/N=C(/C)c2cnnc(-c3ccccc3)n2)cc1` gave ALDH1A1 block 9.46µM*, PNC inhibitor -5.3, CBFb-RUNX1 inh -4.5%, HPGD inh -0.8% and HttQ103 aggreg -11.4%.
Nc1ncnc(NC2CCS(=O)(=O)C2)c1[N+](=O)[O-] (centres undefined) was read as CBFb-RUNX1 inh 8.3%, HttQ103 aggreg -18.6%[9.22 µM] and HTT cytoprotect 6.5%[10 µM].
Screening Nc1ccc(S(=O)(=O)NCCS(=O)(=O)O)cc1 returned ALDH1A1 block -6.0%[13.5 µM], HPGD inh 4.0% and HTT cytoprotect -12.1%[10 µM].
COc1ccc(N2C(=O)CC(SCC(=O)O)C2=O)cc1 (centres undefined) was read as ALDH1A1 block inconclusive, PNC inhibitor 6.5, CBFb-RUNX1 inh 2.2%, HPGD inh -14.9%, HttQ103 aggreg -23.6% and HTT cytoprotect -7.7%[10 µM].
`Cc1cccc(N2CSC3=C(C#N)C(c4ccc(C)o4)CC(=O)N3C2)c1` (centres undefined) gave ALDH1A1 block 8.91µM*, PNC inhibitor inconclusive, HPGD inh 8.91µM*, HttQ103 aggreg 46.2% and HTT cytoprotect -11.6%[0.074 µM].
CC1=C(C)C(c2ccccc2)NC(=S)N1 (centres undefined) was read as ALDH1A1 block 12.6µM*, PNC inhibitor 37.0, CBFb-RUNX1 inh 8.8%, HPGD inh -14.1%, HttQ103 aggreg -8.2% and HTT cytoprotect 21.2%[10 µM].
Cc1cnc(CNc2ncncc2-c2cccc(C#N)c2)cn1 was read as ALDH1A1 block inconclusive and HTT cytoprotect 7.6%.
